Assay results as given in PubChem BioAssay (Tox21).
Records with an inconclusive call do not appear. A call without a number means that no potency is given here. Activity calls are given as the source filed them. Calls follow the shape of the full dose curve.

Target: Acetylcholinesterase (Homo sapiens) (UniProt P22303)
Experiment: Acetylcholinesterase (AChE) small molecule antagonists: colormetric cell-based qHTS assay (AID 1347395); also: nearly all actives have a fitted effect of over 30% in size
Conditions: SH-SY5Y cells AChE activity, colorimetric (Ellman); series mostly up to 115 µM
Method in brief: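 Colorimetric read-out: DTNB detects thiocholine released when cellular AChE in SH-SY5Y cells hydrolyses acetylthiocholine. Cells attached overnight, received compound for 30 min at 37 C, then substrate mix for 90 min at 37 C.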

Sequence of Acetylcholinesterase (Homo sapiens) (P22303 whole entry, looked up): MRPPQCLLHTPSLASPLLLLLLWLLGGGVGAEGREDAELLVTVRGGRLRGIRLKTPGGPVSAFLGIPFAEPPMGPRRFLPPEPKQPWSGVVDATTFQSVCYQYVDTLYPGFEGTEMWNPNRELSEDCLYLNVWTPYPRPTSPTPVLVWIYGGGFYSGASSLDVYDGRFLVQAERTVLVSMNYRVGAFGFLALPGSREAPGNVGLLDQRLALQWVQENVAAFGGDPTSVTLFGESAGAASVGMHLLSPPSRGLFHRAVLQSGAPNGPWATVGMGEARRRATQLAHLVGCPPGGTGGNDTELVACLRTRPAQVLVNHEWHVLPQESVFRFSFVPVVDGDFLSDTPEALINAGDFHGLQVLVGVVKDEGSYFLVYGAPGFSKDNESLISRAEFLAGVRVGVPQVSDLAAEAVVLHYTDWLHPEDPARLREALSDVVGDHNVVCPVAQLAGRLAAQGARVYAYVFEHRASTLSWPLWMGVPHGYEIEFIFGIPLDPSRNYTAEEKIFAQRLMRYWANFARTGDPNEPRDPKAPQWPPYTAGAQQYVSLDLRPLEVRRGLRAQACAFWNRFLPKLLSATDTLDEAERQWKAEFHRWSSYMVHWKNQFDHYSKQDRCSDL

Row | Structure (SMILES) | Potency | outcome
1 | CCCCCCCCCCCCc1ccccc1O | inactive | –
2 | CCCCCCCCOC(=O)c1ccc(O)cc1 | inactive | –
3 | O=C(CCNNC(=O)c1ccncc1)NCc1ccccc1 | inactive | –
4 | C/C=C(\C)C(=O)OC/C=C(\C)CCC=C(C)C | inactive | –
5 | C#Cc1ccc(-c2ccccc2F)cc1 | inactive | –
6 | CC(C)CCCCCOC(=O)CCS | inactive | –
7 | CCCCCCCCCCCCCCCO | inactive | –
8 | CN(N=O)C(=O)N[C@@H]1[C@@H](O)[C@H](O)[C@@H](CO)O[C@@H]1O | inactive | –
9 | C=CCOCC(O)CCl (configuration not stated) | inactive | –
10 | O=C(CO)[C@@H](O)[C@H](O)[C@H](O)CO | inactive | –
11 | CCN1C=CN(C)C1C (configuration not stated) | inactive | –
12 | c1ccc2[nH]ccc2c1 | inactive | –
13 | NS(=O)(=O)c1ccc(C(=O)O)cc1 | inactive | –
14 | O=c1c(O)c(O)c1=O | inactive | –
15 | NC(=O)c1cccc([N+](=O)[O-])c1 | inactive | –
16 | CCCCC(CC)COS(=O)(=O)O (configuration not stated) | inactive | –
17 | CCO/C=C1\N=C(c2ccccc2)OC1=O | inactive | –
18 | CC(CCO)CC(C)(C)C (configuration not stated) | inactive | –
19 | C#CCN[C@@H]1CCc2ccccc21 | – | inactive
20 | CC(C)CCCCCCCOC(=O)CCCCC(=O)OCCCCCCCC(C)C | inactive | –
21 | Cc1ccc(-c2cc(C(F)(F)F)nn2-c2ccc(S(N)(=O)=O)cc2)cc1 | inactive | –
22 | O=C(NCCN1CCOCC1)c1ccc(Cl)cc1 | inactive | –
23 | CCCCOC(=O)CCS | inactive | –
24 | C=CCSSCCC | inactive | –
25 | CCC(C)(O)CCCC(C)C (configuration not stated) | inactive | –
26 | Cc1cc(O)c(C(C)(C)C)cc1Sc1cc(C(C)(C)C)c(O)cc1C | inactive | –
27 | CN=C(N)NC(=O)Nc1c(C)cccc1C | inactive | –
